# Article PMC7862700, “An all-to-all approach to the identification of sequence-specific readers for epigenetic DNA modifications on cytosine”
# Experiments:
# Experiment in all cases: DAPPL (digital affinity profiling via proximity ligation, sequencing); 10 mM Tris-HCl pH 7.5, 50 mM NaCl, 1 mM DTT, 4% glycerol, room temperature, 30 min; GST-TFs on glutathione beads, 16-mer random dsDNA library, 0.1% formaldehyde crosslink after washing; high values mean tight binding
# Conditions in all cases: protein: recombinant; tags: N-terminal GST; dsDNA, one strand shown
# FLI1 = target: T1, FLI1 (Homo sapiens, UniProt Q01543 1-452)
# T1 sequence: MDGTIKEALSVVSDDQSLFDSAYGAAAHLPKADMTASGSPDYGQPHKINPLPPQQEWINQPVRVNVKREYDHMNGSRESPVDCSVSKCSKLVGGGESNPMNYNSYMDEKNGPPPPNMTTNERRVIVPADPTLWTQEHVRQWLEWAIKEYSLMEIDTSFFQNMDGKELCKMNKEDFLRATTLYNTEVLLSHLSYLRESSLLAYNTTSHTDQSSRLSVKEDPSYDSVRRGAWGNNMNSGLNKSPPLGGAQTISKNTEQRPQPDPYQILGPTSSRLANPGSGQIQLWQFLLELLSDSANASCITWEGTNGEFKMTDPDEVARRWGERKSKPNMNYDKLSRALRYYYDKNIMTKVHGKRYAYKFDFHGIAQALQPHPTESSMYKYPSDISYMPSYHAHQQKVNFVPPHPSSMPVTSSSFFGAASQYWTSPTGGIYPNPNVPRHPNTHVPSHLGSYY
# Summary of the method: (§1)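 Binding signal is defined as a hexamer's read frequency for one factor over its frequency for the tag-only sample. To obtain reads, GST-fused human transcription factors were expressed in yeast, captured on glutathione beads, barcoded with DNA and pooled with that sample. Pools met 200 nmole of a 16-mer random double-stranded DNA library in Tris/NaCl/DTT/glycerol buffer for 30 min at room temperature before washing, 0.1% formaldehyde crosslinking, proximity ligation (BsaI/T4 ligase, 1 h, 37 °C), PCR and Illumina NextSeq500 sequencing.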
# ELK1 = target: T2, ELK1 (Homo sapiens, UniProt P19419 1-428)
# T2 sequence: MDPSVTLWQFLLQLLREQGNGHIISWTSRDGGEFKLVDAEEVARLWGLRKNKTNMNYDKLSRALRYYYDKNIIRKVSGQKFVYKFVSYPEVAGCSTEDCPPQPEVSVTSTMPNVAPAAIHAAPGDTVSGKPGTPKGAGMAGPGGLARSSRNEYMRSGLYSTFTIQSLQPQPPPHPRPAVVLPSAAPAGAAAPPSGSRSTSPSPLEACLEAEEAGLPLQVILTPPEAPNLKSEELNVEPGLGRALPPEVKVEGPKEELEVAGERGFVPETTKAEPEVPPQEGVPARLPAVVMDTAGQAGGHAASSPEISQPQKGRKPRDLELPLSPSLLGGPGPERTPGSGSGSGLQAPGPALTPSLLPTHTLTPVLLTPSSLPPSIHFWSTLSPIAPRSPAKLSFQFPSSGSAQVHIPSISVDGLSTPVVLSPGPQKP
# Summary of the method: as §1
# GABPA = target: T3, GABPA (Homo sapiens, UniProt Q06546 1-454)
# T3 sequence: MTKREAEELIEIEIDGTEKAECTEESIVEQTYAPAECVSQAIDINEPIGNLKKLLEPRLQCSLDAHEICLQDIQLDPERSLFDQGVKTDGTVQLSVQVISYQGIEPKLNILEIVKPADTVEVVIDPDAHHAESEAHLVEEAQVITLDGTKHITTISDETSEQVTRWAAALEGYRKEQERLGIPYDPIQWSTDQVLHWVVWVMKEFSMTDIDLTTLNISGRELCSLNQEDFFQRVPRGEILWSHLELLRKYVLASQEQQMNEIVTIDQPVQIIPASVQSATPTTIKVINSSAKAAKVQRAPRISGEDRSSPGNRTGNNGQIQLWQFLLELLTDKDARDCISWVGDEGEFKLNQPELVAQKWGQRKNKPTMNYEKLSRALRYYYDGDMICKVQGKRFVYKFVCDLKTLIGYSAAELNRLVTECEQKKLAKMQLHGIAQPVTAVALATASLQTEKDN
# Summary of the method: as §1
# ELF1 = ELF1 (Homo sapiens, UniProt P32519 1-619)
# Summary of the method: as §1
# EHF = target: T4, EHF (Homo sapiens, UniProt Q9NZC4 1-300)
# T4 sequence: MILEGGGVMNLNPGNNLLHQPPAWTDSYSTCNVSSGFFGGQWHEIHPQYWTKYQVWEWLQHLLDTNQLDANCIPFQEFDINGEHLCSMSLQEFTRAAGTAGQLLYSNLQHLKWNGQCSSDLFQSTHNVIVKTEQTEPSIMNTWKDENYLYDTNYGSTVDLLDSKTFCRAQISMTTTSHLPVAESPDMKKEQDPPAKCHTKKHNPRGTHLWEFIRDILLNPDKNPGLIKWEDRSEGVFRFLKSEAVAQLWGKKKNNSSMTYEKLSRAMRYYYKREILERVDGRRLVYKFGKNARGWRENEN
# Summary of the method: as §1
# SPI1 = SPI1 (Homo sapiens, UniProt P17947 1-270)
# Summary of the method: as §1
# SPIB = SPIB (Homo sapiens, UniProt Q01892 1-262)
# Summary of the method: as §1
# ELK3 = target: T5, ELK3 (Homo sapiens, UniProt P41970 1-407)
# T5 sequence: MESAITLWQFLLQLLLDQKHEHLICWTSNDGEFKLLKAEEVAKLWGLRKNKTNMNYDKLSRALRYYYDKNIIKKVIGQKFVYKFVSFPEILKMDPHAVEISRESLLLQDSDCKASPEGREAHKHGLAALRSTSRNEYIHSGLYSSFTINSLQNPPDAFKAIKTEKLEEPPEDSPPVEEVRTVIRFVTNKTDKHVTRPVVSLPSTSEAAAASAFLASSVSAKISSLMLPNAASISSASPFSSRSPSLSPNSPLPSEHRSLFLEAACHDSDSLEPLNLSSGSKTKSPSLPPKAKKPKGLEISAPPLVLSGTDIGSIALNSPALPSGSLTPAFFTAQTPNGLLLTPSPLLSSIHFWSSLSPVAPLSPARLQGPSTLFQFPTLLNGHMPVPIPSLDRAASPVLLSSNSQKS
# Summary of the method: as §1
# ERG = target: T6, ERG (Homo sapiens, UniProt P11308 1-479)
# T6 sequence: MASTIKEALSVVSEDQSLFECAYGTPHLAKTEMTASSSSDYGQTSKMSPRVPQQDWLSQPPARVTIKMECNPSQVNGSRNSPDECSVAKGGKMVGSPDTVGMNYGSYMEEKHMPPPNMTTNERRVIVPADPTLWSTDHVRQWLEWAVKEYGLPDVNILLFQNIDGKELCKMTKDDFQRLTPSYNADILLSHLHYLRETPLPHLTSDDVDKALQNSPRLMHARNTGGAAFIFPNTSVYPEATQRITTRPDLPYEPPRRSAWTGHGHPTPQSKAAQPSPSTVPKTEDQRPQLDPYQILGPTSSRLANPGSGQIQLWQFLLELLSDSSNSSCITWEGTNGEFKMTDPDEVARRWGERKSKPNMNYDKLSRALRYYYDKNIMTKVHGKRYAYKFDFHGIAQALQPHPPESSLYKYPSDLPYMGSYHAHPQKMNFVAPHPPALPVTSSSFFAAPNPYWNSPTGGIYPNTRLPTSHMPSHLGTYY
# Summary of the method: as §1
# Sequence of SPIB (Q01892 whole entry): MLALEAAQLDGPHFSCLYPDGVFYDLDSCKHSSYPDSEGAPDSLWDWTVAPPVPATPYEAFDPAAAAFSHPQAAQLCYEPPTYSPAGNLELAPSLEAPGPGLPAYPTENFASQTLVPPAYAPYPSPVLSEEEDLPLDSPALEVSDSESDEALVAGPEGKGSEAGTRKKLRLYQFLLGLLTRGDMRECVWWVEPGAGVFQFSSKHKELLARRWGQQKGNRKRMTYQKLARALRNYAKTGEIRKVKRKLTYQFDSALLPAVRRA
# Sequence of ELF1 (P32519 whole entry): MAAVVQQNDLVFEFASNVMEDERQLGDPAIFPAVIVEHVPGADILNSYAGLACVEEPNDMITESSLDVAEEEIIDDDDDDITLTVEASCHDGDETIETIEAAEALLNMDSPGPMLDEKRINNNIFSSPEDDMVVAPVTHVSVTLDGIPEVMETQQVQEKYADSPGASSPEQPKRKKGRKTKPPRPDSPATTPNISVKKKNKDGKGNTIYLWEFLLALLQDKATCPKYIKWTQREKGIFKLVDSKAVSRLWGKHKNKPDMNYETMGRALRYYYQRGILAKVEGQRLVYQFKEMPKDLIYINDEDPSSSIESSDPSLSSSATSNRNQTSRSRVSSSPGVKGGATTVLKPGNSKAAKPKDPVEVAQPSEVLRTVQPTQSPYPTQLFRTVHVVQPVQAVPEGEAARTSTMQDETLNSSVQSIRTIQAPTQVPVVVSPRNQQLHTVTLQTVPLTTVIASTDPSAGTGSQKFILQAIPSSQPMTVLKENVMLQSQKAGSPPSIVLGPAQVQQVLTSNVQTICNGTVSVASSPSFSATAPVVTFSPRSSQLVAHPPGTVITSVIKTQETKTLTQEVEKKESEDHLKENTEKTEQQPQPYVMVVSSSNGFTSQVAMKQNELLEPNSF
Sequence,binding signal (FLI1),binding signal (ELK1),binding signal (GABPA),binding signal (ELF1),binding signal (EHF),binding signal (SPI1),binding signal (SPIB),binding signal (ELK3),binding signal (ERG)
CTGCAG,"1.13 fold enrichment (6-mer frequency, TF over GST control)","1.1 fold enrichment (6-mer frequency, TF over GST control)","1.16 fold enrichment (6-mer frequency, TF over GST control)","1.08 fold enrichment (6-mer frequency, TF over GST control)","1.18 fold enrichment (6-mer frequency, TF over GST control)","1.14 fold enrichment (6-mer frequency, TF over GST control)","1.08 fold enrichment (6-mer frequency, TF over GST control)","1.05 fold enrichment (6-mer frequency, TF over GST control)",
CAAAGC,"1.08 fold enrichment (6-mer frequency, TF over GST control)","1.02 fold enrichment (6-mer frequency, TF over GST control)","1.16 fold enrichment (6-mer frequency, TF over GST control)","1.17 fold enrichment (6-mer frequency, TF over GST control)",,"1.03 fold enrichment (6-mer frequency, TF over GST control)","1.04 fold enrichment (6-mer frequency, TF over GST control)","1.1 fold enrichment (6-mer frequency, TF over GST control)","1 fold enrichment (6-mer frequency, TF over GST control)"
AGGTTT,"1.02 fold enrichment (6-mer frequency, TF over GST control)","1.04 fold enrichment (6-mer frequency, TF over GST control)","1.08 fold enrichment (6-mer frequency, TF over GST control)",,"1.07 fold enrichment (6-mer frequency, TF over GST control)","1.06 fold enrichment (6-mer frequency, TF over GST control)","1.04 fold enrichment (6-mer frequency, TF over GST control)","1.13 fold enrichment (6-mer frequency, TF over GST control)","1.06 fold enrichment (6-mer frequency, TF over GST control)"
AGTTCT,"1.02 fold enrichment (6-mer frequency, TF over GST control)","1.15 fold enrichment (6-mer frequency, TF over GST control)","1.11 fold enrichment (6-mer frequency, TF over GST control)","1.04 fold enrichment (6-mer frequency, TF over GST control)",,"1.14 fold enrichment (6-mer frequency, TF over GST control)","1.2 fold enrichment (6-mer frequency, TF over GST control)","1.11 fold enrichment (6-mer frequency, TF over GST control)","1.11 fold enrichment (6-mer frequency, TF over GST control)"
TTGCAG,"1.12 fold enrichment (6-mer frequency, TF over GST control)","1.19 fold enrichment (6-mer frequency, TF over GST control)","1.15 fold enrichment (6-mer frequency, TF over GST control)","1.16 fold enrichment (6-mer frequency, TF over GST control)",,"1.08 fold enrichment (6-mer frequency, TF over GST control)","1.16 fold enrichment (6-mer frequency, TF over GST control)","1.24 fold enrichment (6-mer frequency, TF over GST control)","1.15 fold enrichment (6-mer frequency, TF over GST control)"
TTTAGG,"1.05 fold enrichment (6-mer frequency, TF over GST control)","1.12 fold enrichment (6-mer frequency, TF over GST control)","1.11 fold enrichment (6-mer frequency, TF over GST control)",,"1.06 fold enrichment (6-mer frequency, TF over GST control)","1.08 fold enrichment (6-mer frequency, TF over GST control)","1.15 fold enrichment (6-mer frequency, TF over GST control)","1.07 fold enrichment (6-mer frequency, TF over GST control)","1.08 fold enrichment (6-mer frequency, TF over GST control)"
AGATAA,"1.09 fold enrichment (6-mer frequency, TF over GST control)","1.07 fold enrichment (6-mer frequency, TF over GST control)","1.09 fold enrichment (6-mer frequency, TF over GST control)","1.01 fold enrichment (6-mer frequency, TF over GST control)","1.03 fold enrichment (6-mer frequency, TF over GST control)","1.01 fold enrichment (6-mer frequency, TF over GST control)","1.12 fold enrichment (6-mer frequency, TF over GST control)",,
GCTGGC,"1.01 fold enrichment (6-mer frequency, TF over GST control)","1.21 fold enrichment (6-mer frequency, TF over GST control)","1.02 fold enrichment (6-mer frequency, TF over GST control)","1.11 fold enrichment (6-mer frequency, TF over GST control)",,"1 fold enrichment (6-mer frequency, TF over GST control)",,"1.03 fold enrichment (6-mer frequency, TF over GST control)","1.01 fold enrichment (6-mer frequency, TF over GST control)"
TGCCTA,"1.02 fold enrichment (6-mer frequency, TF over GST control)","1.12 fold enrichment (6-mer frequency, TF over GST control)","1.01 fold enrichment (6-mer frequency, TF over GST control)","1.11 fold enrichment (6-mer frequency, TF over GST control)","1.09 fold enrichment (6-mer frequency, TF over GST control)","1.04 fold enrichment (6-mer frequency, TF over GST control)","1.07 fold enrichment (6-mer frequency, TF over GST control)",,
AATCGA,"1 fold enrichment (6-mer frequency, TF over GST control)","1.06 fold enrichment (6-mer frequency, TF over GST control)","1.07 fold enrichment (6-mer frequency, TF over GST control)","1.03 fold enrichment (6-mer frequency, TF over GST control)",,,"1.07 fold enrichment (6-mer frequency, TF over GST control)","1.12 fold enrichment (6-mer frequency, TF over GST control)","1.02 fold enrichment (6-mer frequency, TF over GST control)"
CTATGT,"1.11 fold enrichment (6-mer frequency, TF over GST control)","1.11 fold enrichment (6-mer frequency, TF over GST control)","1.22 fold enrichment (6-mer frequency, TF over GST control)","1.09 fold enrichment (6-mer frequency, TF over GST control)","1.03 fold enrichment (6-mer frequency, TF over GST control)","1.04 fold enrichment (6-mer frequency, TF over GST control)","1.15 fold enrichment (6-mer frequency, TF over GST control)",,
GTATGG,"1.12 fold enrichment (6-mer frequency, TF over GST control)","1.04 fold enrichment (6-mer frequency, TF over GST control)","1.04 fold enrichment (6-mer frequency, TF over GST control)","1.08 fold enrichment (6-mer frequency, TF over GST control)","1.05 fold enrichment (6-mer frequency, TF over GST control)","1.06 fold enrichment (6-mer frequency, TF over GST control)","1.1 fold enrichment (6-mer frequency, TF over GST control)",,
TGTTCG,"1.19 fold enrichment (6-mer frequency, TF over GST control)","1.1 fold enrichment (6-mer frequency, TF over GST control)","1.07 fold enrichment (6-mer frequency, TF over GST control)",,"1.2 fold enrichment (6-mer frequency, TF over GST control)","1.06 fold enrichment (6-mer frequency, TF over GST control)","1.09 fold enrichment (6-mer frequency, TF over GST control)","1.03 fold enrichment (6-mer frequency, TF over GST control)","1.04 fold enrichment (6-mer frequency, TF over GST control)"
TGTGGA,"1.08 fold enrichment (6-mer frequency, TF over GST control)","1.01 fold enrichment (6-mer frequency, TF over GST control)","1.06 fold enrichment (6-mer frequency, TF over GST control)","1.11 fold enrichment (6-mer frequency, TF over GST control)",,"1.09 fold enrichment (6-mer frequency, TF over GST control)","1.1 fold enrichment (6-mer frequency, TF over GST control)","1.04 fold enrichment (6-mer frequency, TF over GST control)","1.16 fold enrichment (6-mer frequency, TF over GST control)"
TAGCGG,"1.14 fold enrichment (6-mer frequency, TF over GST control)","1.1 fold enrichment (6-mer frequency, TF over GST control)","1.06 fold enrichment (6-mer frequency, TF over GST control)",,"1.24 fold enrichment (6-mer frequency, TF over GST control)","1.23 fold enrichment (6-mer frequency, TF over GST control)","1.17 fold enrichment (6-mer frequency, TF over GST control)","1.08 fold enrichment (6-mer frequency, TF over GST control)","1.16 fold enrichment (6-mer frequency, TF over GST control)"
